Laboratory results published in PubChem BioAssay AID1345083 (National Center for Advancing Translational Sciences (NCATS), 2018).
Out of some 94,000 compounds screened, about 6,200 (6.6%) were called active. Where a call stands in place of a potency, no number is given. Inconclusive results (about 31%) are left out. The sample holds actives, similar compounds and a random draw of the others, so the mix is not that of the screen. Calls come from the whole dose curve; as a rule, active = well fitted inhibition curve with a large enough effect; inconclusive = small, poorly fitted or top-dose-only effect; inactive = flat fitted curve, though single readings scatter.

experiment: Cytotoxic Profiling in HEK 293 Cell Line of Diverse Libraries Using Quantitative High-Throughput Screening; conditions: HEK 293 viability, ATP luminescence (CellTiter-Glo), 48-72 h; series mostly up to 115 µM; note: nearly all actives have a fitted effect of over 60% in size
Method in brief: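 qHTS cytotoxicity; HEK 293, 250 cells/well; compound pinned; 48 or 72 hr, 37 degree Celsius, 5% CO2, 95% humidity; CellTiter-Glo, 10 min RT; luminescence (ATP).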
Potency is the fitted concentration of half-maximal effect.

SMILES	Potency
CCC(c1ccccn1)N(C)C(=O)c1cc(COc2ccccc2)[nH]n1 (stereo not given)	inactive
CN(Cc1cccn1C)Cc1ccnn1C	100 µM (active)
O=C(CCC1CCN(C(=O)c2ccccc2F)CC1)Nc1cccc(Cl)c1	12.6 µM (active)
CCOc1ccc(NC(=O)C2(Cc3cccnc3)CCCCC(=O)N2)cc1 (stereo not given)	inactive
CCOCC(=O)Nc1nn(-c2cccc(F)c2)c2cccc(N3CCOC3=O)c12	inactive
CNC(=O)c1cc[nH]c1C1CCCN(C(=O)Cc2c[nH]c3ccccc23)C1 (stereo not given)	inactive
CC(=O)N1CCOc2ccc(CCC(=O)NCc3nc4ccccc4n3C)cc2C1	inactive
O=C(NCC1CC1)c1cn(C2CN(C(=O)NCCc3ccccc3)C2)nn1	inactive
CN(C)c1ccc(C(=O)N2CCN3C(=O)N(Cc4ccccc4)C(=O)[C@H]3C2)cc1	inactive
O=c1c2ccccc2cnn1CCNC1CCC2(CCNCC2)CC1	inactive
COC(=O)c1c(NC(=O)c2ccccc2)c2cc(NC(C)C)cnc2n1CC1CCCO1 (stereo not given)	inactive
COc1cc(NC(=O)C2Cn3cccc3C(=O)N2)cc(OC)c1 (stereo not given)	inactive
Cn1nccc1CN1CCc2nc(C3CC3)nc(-c3ccc(O)cc3)c2C1	inactive
COc1ccc(CC2CCOC3(CCN(C(=O)NCC(C)C)CC3)C2)cc1 (stereo not given)	39.8 µM (active)
Cc1ccccc1CN1CCC(N2CCCC(C(=O)NC3CC3)C2)CC1 (stereo not given)	inactive
Cc1cc(C(=O)N2CCCC(Cc3noc(-c4cccnc4)n3)C2)nn1C (stereo not given)	inactive
Cc1cc(=O)n(CC(=O)Nc2cccc(Cl)c2C)c(N2CCc3ccccc3C2)n1	inactive
COc1c(F)cccc1CN1CCOc2cc([S+](=O)([O-])N(C)C)ccc2C1	79.4 µM (active)
CCCN1C(=O)C(CC(=O)NC2CCCC2)Sc2ncccc21 (stereo not given)	inactive
COc1ccc(OC)c(CNC(=O)CC2C(=O)NCCN2CC=C(C)C)c1 (stereo not given)	inactive
Cc1cc(C[C@@H]2COC[C@@H]2NC(=O)CCCc2nc(-c3ccco3)no2)on1	inactive
CCc1cccc(C)c1NC(=O)CN1C(=O)C(c2ccccc2)=NC12CCCC2	inactive

SMILES	Potency
CN(C)CCNC(=O)C(C)(C)Oc1nn(Cc2cccc(Cl)c2)c2ccccc12	31.6 µM (active)
N#Cc1ccc(CN2CC3CCC(C2)N3c2ccc(C(F)(F)F)cc2)cc1	inactive
Cc1nn(-c2ccccc2)c2c1C(C)N(C1CCCN(C(=O)c3ccccn3)C1)C2=O (stereo not given)	inactive
Cc1noc(C)c1[S+](=O)([O-])N1CCn2c(nnc2-c2ccccc2)C1	inactive
COc1ccc(CN2CCC3(Cc4ccccc4CNC3=O)C2)cc1OC (stereo not given)	inactive
O=C1NCCCCCCN(Cc2ccncc2)[C@@H]2CN(C(=O)NCCc3ccccc3)CC[C@@H]12	inactive
COc1cccc(CN2Cc3nc(Nc4cccc(F)c4)ccc3OCC2=O)c1	89.1 µM (active)
CCCn1cc(C(=O)N2C[C@H](c3ccccc3)[C@@H](N)C2)c(C)n1	inactive
O=C(NCCCc1ccccc1)c1n[nH]c2c1CN(C(=O)C1CC1)CC2	11.2 µM (active)
CS(=O)(=O)c1ccc(N2CCN(C(=O)[C@H]3CC[C@@H](N)C3)CC2)c(F)c1	inactive
COc1ccccc1CN1CCc2nc(C(C)C)nc(-c3ccc(O)cc3)c2C1	inactive
COc1ccccc1-c1ccc(C(=O)O)cc1	inactive
CNC(=O)[C@@H]1C[C@@H](O)CN1C1CCN(C(=O)C2(c3ccccc3)CC2)CC1	inactive
Cc1nc(N2CCC(NC(=O)c3ccc4c(c3)OCO4)CC2)cc(C(F)(F)F)n1	inactive
O=C(c1cnccn1)N1CCC(NCc2cc3n(n2)CCCNC3)CC1	inactive
O=C(O)C[C@@H]1CCN(C(=O)C2CCCCC2)C[C@@H]1CCN1CCN(c2ccccc2)CC1	inactive
Cn1nc(C(=O)N2CCC(N3C(=O)C(O)C34CCCCC4)CC2)c2ccccc21 (stereo not given)	inactive
COc1ccc(Cl)cc1S(=O)(=O)N1CCCC(CNC(=O)c2ccco2)C1 (stereo not given)	inactive
Cc1ccc2c(n1)N(C)[C@H](CO)CCN(Cc1ccccc1C)C2	89.1 µM (active)
CCCNC(=O)N1CCOC[C@H](Oc2cccnc2)C1	inactive
CC(=O)N1CC2(CCN(CCCn3ccnc3C)CC2)CC1C(=O)O (stereo not given)	inactive
CCCc1noc(-c2ccn3c(CNC(=O)c4ccc(N(C)C)cc4)nnc3c2)n1	inactive

SMILES	Potency
COc1cccc(CN2Cc3nc(-c4cc(F)cc(F)c4)ccc3OCC2=O)c1	63.1 µM (active)
O=C(NCc1c[nH]c2ncccc12)c1ccccc1F	inactive
CN(CCc1cn[nH]c1)c1ccc(-c2nc(-c3ccccc3F)no2)cn1	31.6 µM (active)
COc1ccc(-c2noc(CN3CCCC(C(=O)c4cccnc4)C3)n2)c(OC)c1OC (stereo not given)	inactive
Cc1ccc(-c2ccc3nnc(CNC(=O)c4ccncc4)n3n2)cc1C	inactive
O=C(NC1CCCN(c2cc(-c3ccc(Cl)cc3)[nH]n2)C1)c1ccncc1 (stereo not given)	39.8 µM (active)
CN(C)CC(=O)N1CC[C@H]2COC(=O)N2c2ccccc2C1	inactive
CCCS(=O)(=O)N1CCC(Nc2nccnc2OCC)CC1	inactive
O=C(C1CCN([S+](=O)([O-])c2cccs2)CC1)N1CCC(c2nc3ncccc3[nH]2)CC1	inactive
O=C(c1cnccn1)N1CCC2(COc3ncccc3[S+](=O)([O-])N2)C1 (stereo not given)	inactive
CC(=O)N1CCCC2(C1)CN(C)c1ccc(C(=O)NC3CC3)cc12 (stereo not given)	inactive
COCC(=O)N[C@@H]1CN(Cc2ccccc2OC(C)C)C[C@H]1CO	inactive
O=C(NCCC1CCN(C(=O)Nc2cc(F)ccc2F)CC1)c1cc(F)ccc1F	inactive
Cc1cccc(OCC(=O)N2CCC[C@H]2c2nc(-c3ccccc3)no2)c1	inactive
CCOc1ccccc1C(=O)N1CCC(N2CC3CC(C2)[C@H]2CCCC(=O)N2C3)CC1 (stereo not given in full)	inactive
Cc1ccc(C(=O)N2C[C@H]3CN(C4CCOCC4)C[C@@]3(C(=O)O)C2)cc1	inactive
O=C1NC2(Cc3ccccc31)CN([S+](=O)([O-])c1cccc(C(F)(F)F)c1)C2	inactive
COc1cc(-c2ccccc2C#N)cc(OC)c1OC	inactive
O=C(NC1CCN(Cc2ccc(F)c(F)c2)CC1)c1ccc2nccn2c1	44.7 µM (active)
O=C(N[C@@H]1CN(Cc2cccnc2)C[C@H]1CO)c1cccnc1	inactive
O=C(N1CCN(c2cc(-c3ccc(Cl)cc3)[nH]n2)CC1)C1(c2ccccc2)CC1	44.7 µM (active)
